Test results reported in the supplement of paper PMC3545927.
This is one part of the list. No count for the full screen is at hand.

Target: furin, P09958
Experiment: furin cleavage Z-score vs untreated control; higher = more cleavage, active = 3.5 or more, inactive = 1 or less, 8 variable residues between constant flanks
In short: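 Furin-free reactions served as the baseline for the cleavage Z-score, which is the log read count lowess-adjusted and scaled by median absolute deviation. Counts came from released DNA, adapter-tagged by PCR and sequenced. Purified furin had cut 8-mer peptides fused to a cDNA oligonucleotide on magnetic beads during 7.5, 15 or 30 min at 1:10 enzyme:substrate.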
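Also: purified furin at 1:10 enzyme:substrate in 50 mM HEPES pH 7.5.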

Sequence of furin, P09958 (P09958 whole entry): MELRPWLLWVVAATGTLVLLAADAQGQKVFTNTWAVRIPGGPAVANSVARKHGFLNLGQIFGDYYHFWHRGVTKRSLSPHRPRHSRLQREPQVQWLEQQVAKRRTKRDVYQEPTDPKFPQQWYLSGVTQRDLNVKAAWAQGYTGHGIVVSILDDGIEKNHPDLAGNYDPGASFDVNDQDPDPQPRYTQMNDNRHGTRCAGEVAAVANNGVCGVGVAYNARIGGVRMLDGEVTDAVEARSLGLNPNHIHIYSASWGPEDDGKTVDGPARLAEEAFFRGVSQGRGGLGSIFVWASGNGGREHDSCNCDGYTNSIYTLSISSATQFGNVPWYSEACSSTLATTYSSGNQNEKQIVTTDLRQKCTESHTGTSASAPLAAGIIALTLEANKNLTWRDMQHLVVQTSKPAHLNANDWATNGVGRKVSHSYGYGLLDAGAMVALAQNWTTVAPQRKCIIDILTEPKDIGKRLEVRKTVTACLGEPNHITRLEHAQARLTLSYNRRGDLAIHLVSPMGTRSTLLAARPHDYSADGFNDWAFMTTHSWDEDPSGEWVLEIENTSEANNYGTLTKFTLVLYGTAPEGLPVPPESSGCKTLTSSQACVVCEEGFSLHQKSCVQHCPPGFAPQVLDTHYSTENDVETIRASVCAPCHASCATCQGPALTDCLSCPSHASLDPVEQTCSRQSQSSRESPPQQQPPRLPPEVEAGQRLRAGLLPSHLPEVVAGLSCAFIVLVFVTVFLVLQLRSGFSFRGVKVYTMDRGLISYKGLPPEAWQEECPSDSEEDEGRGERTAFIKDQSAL

Sequence	furin cleavage Z-score (7.5 min)	furin cleavage Z-score (15 min)	furin cleavage Z-score (30 min)
CAAATLGFGAAGNASASA [HC790]	-0.962 (inactive)	1.23	1.13
CARAKRRGGGAGNASASA [FS-2886]	0.374 (inactive)	-1.9 (inactive)	0.196 (inactive)
CARDGRKVTVAGNASASA [FS-2902]	-0.804 (inactive)	-0.377 (inactive)	-1.67 (inactive)
CARAKRKVTRAGNASASA [FS-2636]	3.09	4.94 (active)	4.17 (active)
CANLLSVEEAAGNASASA [HC1411]	1.03	-1.37 (inactive)	1.04
CARKNRSQIVAGNASASA [FS-1731]	0.382 (inactive)	1.89	1.82
CARKNRSTASAGNASASA [FS-3159]	4.98 (active)	6.48 (active)	5.71 (active)
CARKRRPYGSAGNASASA [FS-1960]	-0.105 (inactive)	0.526 (inactive)	-2 (inactive)
CARKGRSYGSAGNASASA [FS-1902]	2.38	4.19 (active)	3.35
CARKGRSQSVAGNASASA [FS-2688]	0.447 (inactive)	1.69	2.28
CARKNRSFYAAGNASASA [FS-3222]	-0.489 (inactive)	0.152 (inactive)	-1.6 (inactive)
CAESVTSTWVAGNASASA [HC2177]	0.711 (inactive)	-0.0286 (inactive)	-0.582 (inactive)
CASCLWMMLLAGNASASA [HC527]	0.0621 (inactive)	-0.464 (inactive)	0.433 (inactive)
CAHYQDVLKEAGNASASA [HC1402]	-0.724 (inactive)	-0.493 (inactive)	0.655 (inactive)
CALRERPVRCAGNASASA [FS-458]	2.04	2.12	4.39 (active)
CAIRRRTQRCAGNASASA [FS-933]	7.07 (active)	6.92 (active)	6.54 (active)

Sequence	furin cleavage Z-score (7.5 min)	furin cleavage Z-score (15 min)	furin cleavage Z-score (30 min)
CAYGAKDVRCAGNASASA [HC1422]	-0.0596 (inactive)	0.548 (inactive)	0.765 (inactive)
CAQRSRQVRCAGNASASA [FS-482]	0.775 (inactive)	0.292 (inactive)	1.12
CAQRQRSVRCAGNASASA [FS-481]	1.64	0.494 (inactive)	0.731 (inactive)
CAINRRTGRPAGNASASA [FS-34]	-0.402 (inactive)	-1.89 (inactive)	-1.13 (inactive)
CALSRRRVRCAGNASASA [FS-1543]	10.2 (active)	7.81 (active)	8.22 (active)
CATTPCSASWAGNASASA [HC1883]	-0.499 (inactive)	0.682 (inactive)	-0.342 (inactive)
CAVVGCSMSYAGNASASA [HC2036]	1.64	-0.0657 (inactive)	1.23
CASTPCSGSWAGNASASA [HC1837]	-0.691 (inactive)	-0.464 (inactive)	-0.623 (inactive)
CARRARSPHDAGNASASA [FS-1834]	8.36 (active)	9.74 (active)	9.02 (active)
CARPRRVIARAGNASASA [FS-2746]	0.722 (inactive)	0.121 (inactive)	1.35
CARPWKSVALAGNASASA [FS-1765]	1.43	0.873 (inactive)	-0.932 (inactive)
CARRARAVHDAGNASASA [FS-2769]	0.991 (inactive)	0.269 (inactive)	0.722 (inactive)
CARPRRSLALAGNASASA [FS-2504]	7.93 (active)	10.2 (active)	8.84 (active)
CARRARSWAEAGNASASA [FS-1772]	0.748 (inactive)	2.17	4.73 (active)
CARPRRELSLAGNASASA [FS-2501]	9.83 (active)	9.15 (active)	8.79 (active)
CARRARSSVCAGNASASA [FS-2771]	-0.135 (inactive)	0.0716 (inactive)	2.53
